KB-3-1 tox: kills parental KB-3-1 adenocarcinoma cells. KB-3-1 viability, CellTiter-Glo ATP luminescence, 72 h. Potency, µM (titrated, usually from 46.1 µM), most hits filed as cytotoxic. 400,000 compounds, 1.4% hits. AID 1347075; also: nearly all actives have a fitted effect of over 60% in size
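Viability of parental KB-3-1 cells, measured by CellTiter-Glo luminescence, followed a 72 h incubation at 37 °C with pinned compounds in phenol-red-free DMEM containing 10% FBS.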
TDP1 cell CPT: growth inhibition of DT40 Tdp1-/-;hTDP1 cells with camptothecin (screen for TDP1 inhibitors); chicken DT40 Tdp1-/-;hTDP1 cells + 20 nM CPT, ATP luminescence, 48 h; Potency, µM (titrated, usually from 46.2 µM), most hits filed as inhibitors; 420,000 compounds, 12% hits; also: nearly all actives have a fitted effect of over 55% in size
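Chicken DT40 Tdp1-/- cells complemented with human TDP1, 400 cells/well, exposed to compounds plus 20 nM camptothecin for at least 48 h at 37 C; viability read as ATP content by CellTiter-Glo luminescence.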
DT40 TDP1 no CPT: qHTS for Inhibitors of human tyrosyl-DNA phosphodiesterase 1 (TDP1): qHTS in cells in absence of CPT. DT40 Tdp1-/- hTDP1 cells, no CPT, ATP luminescence, 48 h. Potency, µM (series often up to 46.2 µM), most hits filed as inhibitors. AID 686978, 2013. 420,000 compounds, 15% hits; also: nearly all actives have a fitted effect of over 55% in size
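Readout: luminescence from CellTiter-Glo after 30 min in the dark at RT. Cells: DT40 Tdp1-/- with stable hTDP1, 400/well. Exposure: compounds alone, ≥48 hr, 37 °C.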
KB-V1 cytotox: kills drug-selected multidrug resistant KB-V1 cells; AID 1347076; Potency, µM (series often up to 46.1 µM), most hits filed as cytotoxic; KB-V1 MDR cells viability, CellTiter-Glo, 72 h; 400,000 compounds, 3.4% hits; also: nearly all actives have a fitted effect of over 60% in size
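Readout: CellTiter-Glo luminescence, 10 min after addition. Cells: KB-V1 MDR subline, 72 h at 37 degrees C with compound. Analysis: corrected, normalized data fitted to concentration-effect curves.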
HT1080 IDH1KD tx: kills HT-1080 cells with IDH1 knockdown | 360,000 compounds, 2% hits | Potency, µM (titrated, usually from 46.1 µM), usual class: cytotoxic | HT-1080 IDH1 knockdown viability, ATP luminescence, 48 h
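Viability of IDH1-knockdown HT-1080 fibrosarcoma cells was assessed by CellTiter-Glo after 48 h at 37 °C with titrated compound; concentration-effect curves were classified by fit quality and response size.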
HT1080-NT tox: kills 2HG-producing HT-1080-NT fibrosarcoma cells; HT-1080-NT fibrosarcoma viability, CellTiter-Glo ATP luminescence, 48 h; Potency, µM (top dose mostly 46.1 µM), actives largely listed as cytotoxic; 360,000 compounds, 1.6% hits;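 also: NT is the 2HG producing partner of a matched IDH1 knockdown line; nearly all actives have a fitted effect of over 55% in size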
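Read-out is CellTiter-Glo luminescence after 10 minutes at room temperature, following 48 hours' compound treatment of HT-1080-NT cells (750 cells/well, RPMI, 5% FBS, 37 degrees C).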
Large screens that a line does not name were inactive. A selection: hits, their analogues and other compounds. The true share with any hit is near 19%. Calls follow the shape of the dose curve; as a rule, active = well fitted curve in the direction sought with a large enough effect; inconclusive = small, poorly fitted or top-dose-only effect, or another doubt; inactive = no such curve, though single readings can be large; an effect the other way counts as inactive or inconclusive.

CC(OC(=O)CCc1nc2ccccc2[nH]c1=O)c1ccccc1 (stereo not drawn)	none
COc1ccc(CCN2C(=S)NC3CC2(C)Oc2ccc([N+](=O)[O-])cc23)cc1OC (stereo not drawn)	TDP1 cell CPT 10µM, DT40 TDP1 no CPT 15µM, KB-V1 cytotox 6.5µM, HT1080 IDH1KD tx inconclusive
COCc1c(C(=O)N2CCN(Cc3ccc(C#N)cc3)CC2)oc2ccccc12	KB-3-1 tox inconclusive, DT40 TDP1 no CPT 21µM, KB-V1 cytotox 13µM
CN1CCN(C(=O)c2cccc(-c3ccc4nccn4c3)c2)CC1	DT40 TDP1 no CPT inconclusive
C=CCN1C(=O)/C(=C\c2ccc(Cl)cc2)N=C1SCC(=O)NCCC	KB-V1 cytotox inconclusive
Cc1ccccc1S(=O)(=O)NC(=O)C1(C)CCN1C(=O)CCc1ccc(Cl)cc1Cl (stereo not drawn)	none
Cc1cccc(C)c1C(OCCN(C)C)C1CCCCC1 (stereo not drawn)	TDP1 cell CPT 18.4µM, DT40 TDP1 no CPT inconclusive, KB-V1 cytotox inconclusive
CCCCn1nnnc1C(c1ccccc1)N1CCN(c2ccccc2)CC1 (stereo not drawn)	TDP1 cell CPT inconclusive, DT40 TDP1 no CPT inconclusive
Cc1nc2nc(NC(=O)c3ccc(F)cc3)[nH]n2c(=O)c1Cc1ccccc1	none (no result: KB-3-1 tox, KB-V1 cytotox, HT1080 IDH1KD tx, HT1080-NT tox)
O=C(CCn1nc(-c2ccc(Cl)cc2)c2ccccc2c1=O)Nc1ccc(OC(F)(F)F)cc1	DT40 TDP1 no CPT inconclusive (no result: HT1080 IDH1KD tx, HT1080-NT tox)
CCc1ccc(C(=O)C(C)OC(=O)CNS(=O)(=O)c2ccc(C)cc2)cc1 (stereo not drawn)	none
COc1ccc(C(O)c2nc(-c3ccc(N(C)C)cc3)cs2)cc1 (stereo not drawn)	KB-3-1 tox inconclusive, TDP1 cell CPT inconclusive, DT40 TDP1 no CPT 18.4µM, KB-V1 cytotox inconclusive, HT1080-NT tox inconclusive
NC(=O)c1ccsc1NC(=O)COC(=O)Cc1cccc2ccccc12	TDP1 cell CPT 9.2µM, DT40 TDP1 no CPT 10µM
c1ccc2cc(CNCc3cccc4ccccc34)ccc2c1	TDP1 cell CPT inconclusive, DT40 TDP1 no CPT inconclusive, HT1080 IDH1KD tx 23µM, HT1080-NT tox inconclusive
Cc1ccc(S(=O)(=O)N2CCC(c3nc(-c4cccs4)nc4ccccc34)CC2)cc1	TDP1 cell CPT inconclusive, DT40 TDP1 no CPT inconclusive (no result: HT1080 IDH1KD tx, HT1080-NT tox)
Cc1cc(N2C(=O)C=CC2=O)c([N+](=O)[O-])cc1C	TDP1 cell CPT 0.82µM, DT40 TDP1 no CPT 1.8µM, HT1080 IDH1KD tx inconclusive, HT1080-NT tox inconclusive
CCOCCCN(Cc1ccco1)C(=O)c1cc2c(s1)-c1c(C)cccc1OC2	TDP1 cell CPT inconclusive, DT40 TDP1 no CPT 23µM, KB-V1 cytotox inconclusive (no result: HT1080 IDH1KD tx, HT1080-NT tox)
N=c1c2c(-c3ccccc3)c(-c3ccccc3)n(Cc3ccco3)c2ncn1CCCN1CCOCC1	KB-3-1 tox 21µM, TDP1 cell CPT inconclusive, DT40 TDP1 no CPT 3.7µM, KB-V1 cytotox 21µM, HT1080 IDH1KD tx 13µM, HT1080-NT tox inconclusive
CN(Cc1ccccc1)C(=O)c1ccc(Nc2nc(CN)cs2)nc1	none
CCCCC1=CC2=CC(=O)C(C)(OC(=O)CC)C(=O)C2=CN1CC(C)C (stereo not drawn)	TDP1 cell CPT inconclusive, DT40 TDP1 no CPT inconclusive
CCC(C)c1ccc(C(CC)NC(=O)C2CCCO2)cc1 (stereo not drawn)	TDP1 cell CPT 23µM, DT40 TDP1 no CPT inconclusive, HT1080-NT tox inconclusive
COc1ccc(C2C(C(=O)Nc3cccc(C)n3)c3ccccc3C(=O)N2C)cc1 (stereo not drawn)	none
COC(=O)c1cccc(C23CC4(C2)[C@H](CN(Cc2cccnc2)[C@@H]4c2ccccc2)C3c2ccc(C(F)(F)F)cc2)c1 (stereo partly drawn)	KB-3-1 tox inconclusive, TDP1 cell CPT 16µM, DT40 TDP1 no CPT 16µM
CC1(NC(=O)c2ccccc2)CCN(CCCc2ccccc2)C1=O (stereo not drawn)	KB-3-1 tox inconclusive, TDP1 cell CPT 3.7µM, DT40 TDP1 no CPT 4.6µM, KB-V1 cytotox inconclusive
CCN1CCN(c2cc(C)c3cc(NC(=O)/C=C/c4ccc(OCCC(C)C)cc4)ccc3n2)CC1	TDP1 cell CPT 4.6µM, DT40 TDP1 no CPT 4.1µM (no result: KB-3-1 tox, KB-V1 cytotox, HT1080 IDH1KD tx, HT1080-NT tox)
CCc1ccc2nc(/N=C(\N)NC(=O)c3ccccc3)nc(C)c2c1	TDP1 cell CPT inconclusive, DT40 TDP1 no CPT 16µM
CCOC(=O)C1CCCCN1C(=O)c1cnn(-c2nccc(-c3cc(C)sc3C)n2)c1C1CC1 (stereo not drawn)	DT40 TDP1 no CPT inconclusive (no result: KB-3-1 tox, KB-V1 cytotox, HT1080 IDH1KD tx, HT1080-NT tox)

Screens (PubChem BioAssay)
